# About 410 targets per protein were measured; listed, in parts, are those with the strongest signals and a random draw of the rest.
# B1: AT1G77380(17) (Arabidopsis thaliana), Q39134 (protein)
# chain: MVQNHQTVLAVDMPQTGGSKYLDDDGKNKRTGSVWTASAHIITAVIGSGVLSLAWATAQLGWLAGPVVMLLFSAVTYFTSSLLAACYRSGDPISGKRNYTYMDAVRSNLGGVKVTLCGIVQYLNIFGVAIGYTIASAISMMAIKRSNCFHKSGGKDPCHMNSNPYMIAFGLVQILFSQIPDFDQLWWLSILAAVMSFTYSSAGLALGIAQVVVNGKVKGSLTGISIGAVTETQKIWRTFQALGDIAFAYSYSIILIEIQDTVKSPPSEEKTMKKATLVSVSVTTMFYMLCGCMGYAAFGDLSPGNLLTGFGFYNPYWLLDIANAAIVIHLIGAYQVYCQPLFAFIEKQASIQFPDSEFIAKDIKIPIPGFKPLRLNVFRLIWRTVFVIITTVISMLLPFFNDVVGLLGALGFWPLTVYFPVEMYIAQKKIPRWSTRWVCLQVFSLGCLVVSIAAAAGSIAGVLLDLKSYKPFRSEY
# How the values were obtained:
# Assay in all cases: glycan array binding signal (z-score within array); higher = stronger binding
# Conditions in all cases: glycan notation: IUPAC condensed, linker removed
# [1] = molecular target: Gal6S(b1-3)GlcNAc
# Outline: (§1)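 Glycan array binding is given as a within-array Z-score, which can be read as non-binding when negative. The arrays, 3228 of them, came from the Consortium for Functional Glycomics database and were retained only where the protein sequence was available. Z-scores were averaged across arrays of the same protein sequence at different concentrations or buffers and across linkers.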
# [2] = molecular target: Gal6S(b1-4)Glc6S
# Outline: as §1
# [3] = molecular target: GalNAc(a1-3)GalNAc(b1-3)Gal(a1-4)Gal(b1-4)Glc
# Outline: as §1
# [4] = molecular target: GalNAc(b1-4)GlcNAc
# Outline: as §1
# [5] = molecular target: GalNAc(b1-4)GlcNAc(b1-2)Man(a1-3)[GalNAc(b1-4)GlcNAc(b1-2)Man(a1-6)]Man(b1-4)GlcNAc(b1-4)GlcNAc
# Outline: as §1
# [6] = molecular target: GalNAc3S(b1-4)GlcNAc3S
# Outline: as §1
# [7] = molecular target: Glc(b1-4)Glc
# Outline: as §1
# [8] = molecular target: GlcNAc(b1-2)Man(a1-3)[GlcNAc(b1-4)][GlcNAc(b1-2)Man(a1-6)]Man(b1-4)GlcNAc(b1-4)GlcNAc
# Outline: as §1
# [9] = molecular target: GlcNAc(b1-2)[GlcNAc(b1-6)]Man(a1-6)[GlcNAc(b1-4)][GlcNAc(b1-2)Man(a1-3)]Man(b1-4)GlcNAc(b1-4)GlcNAc
# Outline: as §1
# [10] = molecular target: GlcNAc(b1-3)Gal(b1-4)GlcNAc(b1-3)Gal(b1-4)GlcNAc(b1-2)[GlcNAc(b1-3)Gal(b1-4)GlcNAc(b1-3)Gal(b1-4)GlcNAc(b1-6)]Man(a1-6)[GlcNAc(b1-3)Gal(b1-4)GlcNAc(b1-3)Gal(b1-4)GlcNAc(b1-2)Man(a1-3)]Man(b1-4)GlcNAc(b1-4)[Fuc(a1-6)]GlcNAc
# Outline: as §1
# [11] = molecular target: GlcNAc(b1-3)Gal(b1-4)GlcNAc(b1-3)Gal(b1-4)GlcNAc(b1-3)GalNAc
# Outline: as §1
# [12] = molecular target: GlcNAc(b1-6)GalNAc
# Outline: as §1
# [13] = molecular target: Kdn(a2-3)Gal(b1-4)Glc
# Outline: as §1
# [14] = molecular target: Man(a1-2)Man(a1-3)[Man(a1-2)Man(a1-6)]Man(a1-6)[Man(a1-2)Man(a1-2)Man(a1-3)]Man(b1-4)GlcNAc(b1-4)GlcNAc
# Outline: as §1
# [15] = molecular target: Man(a1-2)Man(a1-6)[Man(a1-3)]Man(a1-6)[Man(a1-2)Man(a1-2)Man(a1-3)]Man
# Outline: as §1
# [16] = molecular target: Man(a1-3)[Man(a1-6)]Man(a1-6)[Man(a1-3)]Man
# Outline: as §1
# [17] = molecular target: Man(a1-6)Man
# Outline: as §1
# [18] = molecular target: Neu5Ac(a2-3)Gal(b1-3)GlcNAc(b1-2)Man(a1-3)[Neu5Ac(a2-3)Gal(b1-3)GlcNAc(b1-2)Man(a1-6)]Man(b1-4)GlcNAc(b1-4)GlcNAc
# Outline: as §1
# [19] = molecular target: Neu5Ac(a2-3)Gal(b1-3)GlcNAc6S
# Outline: as §1
# [20] = molecular target: Neu5Ac(a2-3)Gal(b1-4)GlcNAc(b1-3)Gal(b1-3)GlcNAc
# Outline: as §1
# [21] = molecular target: Neu5Ac(a2-3)Gal(b1-4)GlcNAc6S
# Outline: as §1
# [22] = molecular target: Neu5Ac(a2-6)Gal(b1-4)GlcNAc(b1-2)Man(a1-3)Man(b1-4)GlcNAc(b1-4)GlcNAc
# Outline: as §1
# [23] = molecular target: Neu5Ac(a2-6)Gal(b1-4)GlcNAc(b1-2)Man(a1-3)[Man(a1-6)]Man(b1-4)GlcNAc(b1-4)GlcNAc
# Outline: as §1
# [24] = molecular target: Neu5Ac(a2-6)GlcNAc(b1-4)GlcNAc(b1-4)GlcNAc
# Outline: as §1
# [25] = molecular target: Neu5Ac(a2-8)Neu5Ac(a2-3)Gal(b1-3)GalNAc(b1-4)[Neu5Ac(a2-8)Neu5Ac(a2-3)]Gal(b1-4)Glc
# Outline: as §1
# [26] = molecular target: Neu5Ac(a2-8)Neu5Ac(a2-3)[Gal(b1-3)GalNAc(b1-4)]Gal(b1-4)Glc
# Outline: as §1
# [27] = molecular target: Neu5Gc(a2-3)Gal(b1-4)[Fuc(a1-3)]GlcNAc
# Outline: as §1
binder,measurement,setting,value
B1,glycan array binding signal (z-score),[1],-0.519
same,glycan array binding signal (z-score),[2],-0.34
same,glycan array binding signal (z-score),[3],-0.209
same,glycan array binding signal (z-score),[4],2.31
same,glycan array binding signal (z-score),[5],7.58
same,glycan array binding signal (z-score),[6],-0.031
same,glycan array binding signal (z-score),[7],0.66
same,glycan array binding signal (z-score),[8],-0.289
same,glycan array binding signal (z-score),[9],-0.522
same,glycan array binding signal (z-score),[10],0.854
same,glycan array binding signal (z-score),[11],-0.766
same,glycan array binding signal (z-score),[12],2.85
same,glycan array binding signal (z-score),[13],4.07
same,glycan array binding signal (z-score),[14],3.3
same,glycan array binding signal (z-score),[15],-0.524
same,glycan array binding signal (z-score),[16],-0.782
same,glycan array binding signal (z-score),[17],-0.696
same,glycan array binding signal (z-score),[18],-0.809
same,glycan array binding signal (z-score),[19],0.954
same,glycan array binding signal (z-score),[20],-1.04
same,glycan array binding signal (z-score),[21],-0.786
same,glycan array binding signal (z-score),[22],-0.792
same,glycan array binding signal (z-score),[23],-0.896
same,glycan array binding signal (z-score),[24],0.349
same,glycan array binding signal (z-score),[25],-0.862
same,glycan array binding signal (z-score),[26],-0.73
same,glycan array binding signal (z-score),[27],-0.363
